In test [1] the target is Nuclear respiratory factor 1 (Homo sapiens) (UniProt Q16656). The test is described as follows: ATG_NRF1_CIS: Attagene CIS-FACTORIAL HepG2 Assay for human Nuclear Respiratory Factor 1 (NRF1) Orphan Gene (AID 2282987). The note with it: HepG2 NRF1 cis-element reporter, Attagene multiplex; actives raise or lower the signal. The essentials:
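Endogenous NRF1-driven reporter transcription in transfected HepG2 cells after 24 h treatment. Readout: RT-PCR products, 6-FAM labelled and resolved by capillary electrophoresis; changes fitted both directions relative to DMSO.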

The nature of test [2]: ATG_NFI_CIS: Attagene CIS-FACTORIAL HepG2 Assay for human Nuclear Factor I (NFI) (AID 2282989). Particulars: HepG2 cis-regulatory reporter, NFI response element transcription; actives raise or lower the signal. The procedure, abridged:
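Transient MRTU transfection of HepG2 → 24 h chemical dosing → total RNA, oligo(dT) RT → PCR, 6-FAM primer extension, HpaI cut → capillary electrophoresis. Endpoint fitted bidirectionally relative to DMSO.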

The target in test [3] is Myc proto-oncogene protein (Homo sapiens) (UniProt P01106). In words: ATG_Myc_CIS: Attagene CIS-FACTORIAL HepG2 Assay for human Myelocytomatosis (Myc) Proto-Oncogene Transcription Factor (AID 2282990). The note with it: HepG2, Attagene cis-reporter transcription factor activity; actives raise or lower the signal. The essentials:
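Transiently transfected HepG2 cells bearing cis-promoter reporter units for endogenous transcription factors; 24 h exposure. Reporter mRNA measured by RT-PCR, 6-FAM primer extension, HpaI cut and capillary electrophoresis; bidirectional fit relative to DMSO.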

Test [4] in a line: ATG_NF_kB_CIS: Attagene CIS-FACTORIAL HepG2 Assay for human Nuclear Factor Kappa B (NF-kB) (AID 2282991). The note with it: HepG2 Attagene cis-factorial NF-kB reporter mRNA; actives raise or lower the signal. The essentials:
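Readout is reporter transcript level, gain or loss versus DMSO, measured 24 h post-dose via RT-PCR, fluorescent labelling and capillary electrophoresis. Human HepG2 liver cells carried transiently transfected CIS reporter constructs reflecting endogenous factors.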

Test [5] can be described thus: ATG_NRF2_ARE_CIS: Attagene CIS-FACTORIAL HepG2 Assay for human Nuclear Factor Erythroid 2 Related Factor 2 (NFR2) response to Antioxidant Response Elements (ARE) (AID 2282992).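 As to AC50: reporter mRNA level measured by RT-PCR and capillary electrophoresis fluorescence.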 Particulars: HepG2 Attagene ARE/NRF2 reporter, transcription factor activity; actives raise or lower the signal. The essentials: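 Endogenous transcription factor activity in human liver HepG2 cells is tracked via a cis-element-driven reporter within a multiplexed set. mRNA induction is read by RT-PCR and capillary electrophoresis after 24 h, with DMSO as baseline.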

Test [6] addresses Cellular tumor antigen p53 (Homo sapiens) (UniProt P04637). In words: ATG_p53_CIS: Attagene CIS-FACTORIAL HepG2 Assay for human p53 Transcription Factor (AID 2282994). Particulars: HepG2 p53 cis-element reporter, Attagene mRNA; actives raise or lower the signal. The essentials:
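Steps: transfect HepG2 with multiplexed cis reporter constructs; dose chemicals 24 h; extract RNA, reverse-transcribe, PCR-amplify reporter sequences; FAM-label, HpaI-digest, resolve fragments by CE. Activity fitted both directions relative to DMSO.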

The nature of test [7]: ATG_Oct_MLP_CIS: Attagene CIS-FACTORIAL HepG2 Assay for human Octamer-Binding Transcription Factor (Oct) (AID 2282993). The note with it: HepG2 Attagene cis-factorial Oct reporter, mRNA; actives raise or lower the signal. The procedure, abridged: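 Transient MRTU transfection of HepG2 → 24 h compound treatment → RNA isolation, reverse transcription, PCR → 6-FAM primer extension, HpaI digest → capillary electrophoresis. Activity fitted both directions against DMSO.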

Test [8] in a line: BSK_3C_TissueFactor: BioMAP Diversity Plus: 3C Assay for Tissue Factor Biomarker Activity (AID 2282997). The note with it: BioMAP 3C HUVEC, tissue factor biomarker readout; actives raise or lower the signal. The essentials: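 Cells used were primary human umbilical vein endothelial cells. They were dosed with chemical, and after 24 h Tissue Factor was quantified by ELISA. Curves were fitted bidirectionally with DMSO as baseline.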

A short description of test [9]: BSK_3C_uPAR: BioMAP Diversity Plus: 3C Assay for Urokinase-type plasminogen activator receptor (uPAR) Biomarker Activity (AID 2282998). The note with it: BioMAP 3C HUVEC, uPAR biomarker ELISA; actives raise or lower the signal. The procedure, abridged:
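ELISA readout of uPAR on human vascular endothelium (umbilical vein primary cells), taken 24 h after chemical dosing. Increases and decreases are both fitted relative to DMSO vehicle.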
In general terms: An ELISA detects its analyte on a solid surface through an enzyme-linked reagent.

A short description of test [10]: BSK_3C_VCAM1: BioMAP Diversity Plus: 3C Assay for Vascular cell adhesion molecule 1 (VCAM1) Biomarker Activity (AID 2282999). Particulars: BioMAP 3C HUVEC, VCAM1 ELISA, cytokine-stimulated; actives raise or lower the signal. The essentials:
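HUVEC primary cells, 24 h compound exposure; VCAM-1 by ELISA; gain/loss of signal fitted bidirectionally vs DMSO baseline.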

Several values for one entry are separate records, joined by “and”; a condition that tells them apart may be missing. Equal entries are not always repeated. Activity calls are given as the source filed them. The calls were made as follows: active = hit-call score of the fitted dose curve at least 0.9, where 1 is the maximum; inactive = score below 0.9.

One may read the AC50 as the concentration at which the activity in the assay is half-maximal.

Sequence of Nuclear respiratory factor 1 (Homo sapiens) (Q16656 whole entry, looked up): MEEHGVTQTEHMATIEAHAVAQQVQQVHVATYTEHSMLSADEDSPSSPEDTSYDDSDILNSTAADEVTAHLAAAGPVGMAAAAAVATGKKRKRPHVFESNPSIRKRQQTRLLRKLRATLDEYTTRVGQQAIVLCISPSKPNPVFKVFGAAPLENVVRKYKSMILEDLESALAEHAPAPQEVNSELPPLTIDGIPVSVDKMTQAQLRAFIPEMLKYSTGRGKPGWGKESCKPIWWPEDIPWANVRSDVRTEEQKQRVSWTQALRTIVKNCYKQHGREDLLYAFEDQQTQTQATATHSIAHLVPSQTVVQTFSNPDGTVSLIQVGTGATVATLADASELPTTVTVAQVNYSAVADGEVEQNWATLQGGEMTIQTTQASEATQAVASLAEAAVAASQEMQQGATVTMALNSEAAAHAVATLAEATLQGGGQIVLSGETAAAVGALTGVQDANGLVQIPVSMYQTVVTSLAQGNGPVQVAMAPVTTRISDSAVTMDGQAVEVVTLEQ
Sequence of Myc proto-oncogene protein (Homo sapiens) (P01106 whole entry, looked up): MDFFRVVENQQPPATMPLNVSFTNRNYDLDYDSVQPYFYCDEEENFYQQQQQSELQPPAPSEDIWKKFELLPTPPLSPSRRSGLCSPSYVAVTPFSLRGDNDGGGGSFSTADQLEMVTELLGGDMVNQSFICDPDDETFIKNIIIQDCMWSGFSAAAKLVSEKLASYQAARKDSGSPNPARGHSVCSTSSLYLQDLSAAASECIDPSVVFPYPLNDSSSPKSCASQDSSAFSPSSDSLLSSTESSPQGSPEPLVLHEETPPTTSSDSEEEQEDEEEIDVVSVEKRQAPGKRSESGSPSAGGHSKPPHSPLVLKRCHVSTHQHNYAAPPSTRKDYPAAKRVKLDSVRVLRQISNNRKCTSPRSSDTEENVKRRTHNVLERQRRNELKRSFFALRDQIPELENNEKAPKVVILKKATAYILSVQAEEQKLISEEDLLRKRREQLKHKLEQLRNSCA
Sequence of Cellular tumor antigen p53 (Homo sapiens) (P04637 whole entry, looked up, the tested form may be a part): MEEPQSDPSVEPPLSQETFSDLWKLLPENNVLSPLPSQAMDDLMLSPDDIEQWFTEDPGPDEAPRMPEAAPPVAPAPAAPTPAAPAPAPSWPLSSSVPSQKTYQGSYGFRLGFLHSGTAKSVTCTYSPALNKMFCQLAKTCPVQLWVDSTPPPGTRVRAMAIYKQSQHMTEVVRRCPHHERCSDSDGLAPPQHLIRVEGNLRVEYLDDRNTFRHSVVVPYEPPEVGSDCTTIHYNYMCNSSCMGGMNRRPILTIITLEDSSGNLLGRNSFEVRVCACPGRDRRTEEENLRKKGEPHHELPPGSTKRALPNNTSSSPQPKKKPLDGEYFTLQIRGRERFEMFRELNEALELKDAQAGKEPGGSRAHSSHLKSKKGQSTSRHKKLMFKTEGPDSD

On to `CCCCOCCOC(=O)COc1ccc(Cl)cc1Cl`, for which the outcome in test [1], in test [2], in [3], in test [4], in test [5] and in test [6] was inactive.
For `CCOC(=O)c1ccc(C)cc1`, the compound was classed as inactive in [1], in [2], in test [3], in [4], in [5] and in test [6].
For the compound `CCOC(=O)C1=NN(c2ccc(Cl)cc2Cl)C(C)(C(=O)OCC)C1` (stereo unspecified), the result in test [1], in test [2], in test [3], in test [4], in test [5] and in test [7] was inactive. Also, the compound was classed as inactive in test [6], in test [8], in test [9] and in [10].
Turning to `CC1(C)CC(O)CC(C)(C)N1[O]`, the compound was called inactive in test [1], in test [2], in [3], in [4], in test [8] and in test [9]. For the same compound, in test [10], the result was inactive. The AC50 in test [5] was 26.6 µM (active).
Take `Cc1cc(C)c(C=O)c(C)c1`: the outcome in test [1], in test [2], in test [3], in [4], in test [5] and in test [6] was inactive.
On to `CC(CC(C)C)=NO`, for which the outcome in test [1], in test [2], in test [3], in [4], in test [5] and in test [6] was inactive.
Take `Cc1c(O)cccc1O`: the compound was classed as inactive in [1], in test [2], in test [3], in test [4], in test [5] and in [7]. Also, the result in test [8], in [9] and in [10] was inactive.
As for `Nc1ncnc2nc[nH]c12`, the compound was called inactive in test [1], in test [2], in [3], in [4], in test [7] and in [6].
`c1ccc2sc(SSN3CCOCC3)nc2c1`: the AC50 in test [1] was 100 µM (active); in test [2] it was 75 µM (active); in test [3], 76.3 µM (active); in test [5], 48.8 µM (active); in [7], 100 µM (active); in test [8], 9.51 µM (active). Moreover, the AC50 is 4.34 µM (active) in [9] and 8.13 µM (active) in test [10]. In addition, the result in test [4] was inactive.
`O=C(Nc1ccccc1)c1cc(Cl)ccc1O`: the compound was classed as inactive in test [1], in test [3], in [4] and in test [6]. The results for the AC50 in test [2] and in test [5] were 5.49 µM (active) and 2.35 µM (active), respectively.
`CCCC(C)C(=O)OCC` (stereo unspecified): the result in test [1], in test [2], in test [3], in [4], in test [5] and in test [7] was inactive. Further, the compound was classed as inactive in test [6], in [8], in [9] and in test [10].
Consider `CCOC(=O)OC(=O)OCC`, for which the compound was called inactive in test [1], in test [2], in [3], in test [4], in [7] and in test [6].
Turning to `CC=C(C)C=CC=C(C)C`, the compound was called inactive in [1], in test [2], in test [3], in test [4], in test [7] and in test [6]. Also, the outcome in test [9] was inactive. For the same compound, the AC50 in [5] is 26.8 µM (active); in test [8] it was 20 µM (active); in [10], 18.6 µM (active).
As for `CCCCCCCCCC[N+](C)(CCCCCCCCCC)CCC[Si](OC)(OC)OC`, the outcome in [1], in test [2], in [4] and in [7] was inactive. Further, in [3], the AC50 was 14.6 µM (active).
`COc1ccc(C(=O)/C(Br)=C\C(=O)O)cc1`: the compound was classed as inactive in test [1], in test [2], in [3] and in [6]. Besides, the AC50 in [4] was 13 µM (active); in [5] it was 2.53 µM (active); in test [7], 49.4 µM (active); in test [8] it was 11.9 µM (active) and 10.2 µM (active); in test [9], 29.7 µM (active) and 31.7 µM (active); in test [10], 14.2 µM (active) and 20 µM (active).
On to `C=C1C[C@H]2[C@@H]3C=C(C)C4=CC(=O)CC[C@]4(C)[C@H]3CC[C@]2(C)[C@@]1(OC(C)=O)C(C)=O`, for which the AC50 in test [1] is 88.1 µM (active); in [2], 106 µM (active); in [4] it was 63 µM (active); in test [5] it was 42.1 µM (active). For the same compound, the compound was classed as inactive in [3] and in [6].
As to `CC=C(C)C(C)=O`, the call in test [1], in test [2], in test [3], in test [4], in test [5] and in [7] was inactive. The outcome in test [8], in test [9] and in test [10] was inactive.
As to `O=S(=O)(O)c1ccc(Nc2nc(Nc3ccc(C=Cc4ccc(Nc5nc(Nc6ccc(S(=O)(=O)O)cc6)nc(N(CCO)CCO)n5)cc4S(=O)(=O)O)c(S(=O)(=O)O)c3)nc(N(CCO)CCO)n2)cc1`, the compound was classed as inactive in test [1], in test [2], in test [3], in test [4], in [5] and in test [6].
Consider `COc1ccc(C(=O)c2ccccc2)c(O)c1`, for which the outcome in test [1], in [2], in [3], in [7], in [6] and in test [8] was inactive. The outcome in test [9] and in test [10] was inactive. Besides, the AC50 is 168 µM (active) in test [4] and 100 µM (active) in [5].
In the case of `CCCCCC(=O)OCC`, the outcome in test [1], in test [2], in test [3], in [4], in test [7] and in test [6] was inactive.
Consider `CCNc1nc(NC(C)(C)C)nc(OC)n1`, for which the call in test [1], in [2], in [3], in [4], in test [5] and in [7] was inactive. Besides, the outcome in test [6], in test [8], in [9] and in test [10] was inactive.
As to `CCC(C)N` (stereo unspecified), the result in [1], in test [2], in [3], in test [4] and in test [7] was inactive.
In the case of `CC(=O)CC(=O)Nc1ccccc1C`, the call in test [1], in test [2], in [3], in [4], in test [7] and in test [6] was inactive.
As to `CC/C=C\C/C=C\C/C=C\CCCCCCCC(=O)OC`, the result in test [1], in test [2], in test [3] and in test [6] was inactive. Besides, the AC50 is 32.4 µM (active) in test [4]; 48.1 µM (active) in test [5]; 135 µM (active) in test [7]; 13.5 µM (active) in test [8]; 31.6 µM (active) in test [9]; 14.2 µM (active) in test [10].
Turning to `CCOC(=O)[C@H](O)[C@@H](O)C(=O)OCC`, the compound was classed as inactive in [1], in test [2], in test [3], in [4], in test [5] and in [6].
`CC(C)C(=O)OCCc1ccccc1`: the compound was called inactive in test [1], in [2], in test [3], in test [4], in [5] and in test [7]. The result in test [8], in test [9] and in test [10] was inactive.

For the origin of these results see PubChem BioAssay (EPA / NIEHS).
